Experimental data taken from ChEMBL document CHEMBL4513216, “Probing the Open Global Health Chemical Diversity Library for Multistage-Active Starting Points for Next-Generation Antimalarials” (ACS Infect Dis, 2020).
Out of some 69,000 compounds screened, about 8,600 (12%) showed an effect of 50% or more. This excerpt belongs to a sample that is enriched for strong results.

System: Plasmodium berghei
Test: Screen against P. berghei liver stage (PbLuc), transformed with Luciferase, at 10uM
Format: functional, HepG2
Conditions: tested at 10 uM

Row | SMILES | INHIBITION
1 | O=C1CN(c2ccc(CNC(=O)Nc3nnc(C4CC4)s3)cc2)CCN1 | 59.6%
2 | CN(Cc1cn2c(n1)CN(c1ncc(F)cn1)CC2)Cc1ccco1 | 22.7%
3 | Cc1ccnc(OC[C@]23COC[C@H]2CN(C(=O)c2ccnn2C)C3)n1 | 43.1%
4 | Cc1cnc(CN(C)C2CCCN(Cc3noc(C4CC4)n3)C2)cn1 (stereo not given) | 10%
5 | CNC(=O)[C@H]1C[C@H]2CN(Cc3ccc(C)cc3)C[C@@H]1O2 | 9.65%
6 | COC(=O)C(C)(C)NC(=O)c1cnc(C(C)(C)C)s1 | 25.1%
7 | CCSc1cc(C(=O)NCCNC(=O)Cc2ccccc2)ccn1 | 26.9%
8 | COCCO[C@H]1CCN(C(=O)c2cccnc2)[C@H]1Cc1cnn(C)c1 | 1.9%
9 | Cc1ccc(C(=O)N(C)CCOc2ccccc2F)c(=O)[nH]1 | -10.3%
10 | Cc1nn(C)c(N2CCOCC2)c1CNC1CCC(O)CC1 (stereo not given) | 9.14%
11 | Cc1cnn(CC2CCCCN2C(=O)Cc2cccc(F)c2)c1 (stereo not given) | 35.9%
12 | COCC1CN(C(=O)c2ccoc2C)Cc2nccn2C1 (stereo not given) | 35.3%
13 | N#Cc1cccnc1N1CCCN(C(=O)CCn2cccn2)CC1 | 29.2%
14 | CC1CN(CC(=O)N2CCOCC2)CCN1Cc1nccn1C (stereo not given) | 20.915%
15 | CCn1ccc(-c2cc(C(=O)O)n3nc(C(F)(F)F)c(Br)c3n2)n1 | 11.2%
16 | Cc1nc(N2CCN(C(=O)c3ccncc3)CC2)c2c(n1)c(C)nn2C | 33.3%
17 | CCOc1ccc(CN(CCOC)c2nc(C)nc3oc(C)nc23)cc1 | 83.2%
18 | CC(C)c1nnc2n1CC(CNC/C=C/c1ccccc1)CC2 (stereo not given) | 51.3%
19 | Cc1cn[nH]c1C1COCCN1Cc1ccsc1 (stereo not given) | 25.15%
20 | Cc1cccc(N2CCN(C(=O)NC(C)c3nncn3C)CC2)c1 (stereo not given) | -38.2%
21 | Clc1snnc1CN1CCCC1Cn1cccn1 (stereo not given) | -36.1%
22 | CCS(=O)(=O)N1CCC(n2nc(-c3cc(C)oc3C)ccc2=O)CC1 | 21.1%
23 | Fc1ccc(F)c(CN2CCC(c3n[nH]c4ncccc34)CC2)c1 | -10.5%

Row | SMILES | INHIBITION
24 | COc1ccc(CC(=O)Nc2cccnc2N2CCCC2)cc1OC | 4.71%
25 | CCC(O)CN1CCN(C(=O)c2sccc2C2CC2)CC1 (stereo not given) | 19.5%
26 | CC(C)C(=O)NC(Cc1cc(N(C)C)nc(C2CC2)n1)c1ccccc1 (stereo not given) | 45.9%
27 | O=C1COC2(CCN(Cc3ccncc3)CC2)CN1 | -55%
28 | CC(C)CC(=O)N1CC(=O)c2sc(NCCc3ccccc3)nc2C1 | 35.2%
29 | Cc1nn(C)c(N2CCOCC2)c1CNC(C)c1cccs1 (stereo not given) | 16.9%
30 | COCCC(=O)N1CCC2(CC1)CC(c1ccccc1)CN(C1CC1)C2 (stereo not given) | 14%
31 | OCc1cc2ccccc2nc1NCC1(O)CCC1 | 58.2%
32 | O=C(NCc1cccnc1)N1CCc2ncnc(NC3CC3)c2CC1 | 4.98%
33 | O=C(O)CCNC(=O)Cc1csc(-c2cccc(Cl)c2)n1 | 25.1%
34 | COc1cc2cc(C)c(SCCN3CCCC3)nc2cc1OC | 33.2%
35 | COc1ccc2nc(C3CC3)cc(C(=O)NCC(=O)N(C)C)c2c1 | 13.9%
36 | CC(NC1CCN(CC(=O)N(C)C)CC1)c1cnn(C(C)C)c1 (stereo not given) | 19.8%
37 | CC(NC(=O)Cc1cccs1)(C(N)=O)c1cccc(Cl)c1 (stereo not given) | 60%
38 | NC(=O)N1CCC(NCc2cc(C(F)(F)F)ccc2Cl)CC1 | 17.8%
39 | Cn1cc(CN2CCCC(O)C2)c(-c2ccccc2F)n1 (stereo not given) | 3.13%
40 | CN(Cc1cn2c(n1)CN(C(=O)c1ccc[nH]1)CC2)Cc1ccco1 | 7.31%
41 | CN(Cc1ccccc1F)C(C(N)=O)c1ccccc1 (stereo not given) | 50.8%
42 | CCc1nc(C2CCCN2C(=O)CCc2nc(C(C)(C)C)no2)no1 (stereo not given) | 40.2%
43 | CC(C)c1nnc2n1CCN(c1nc3ccccc3o1)C2 | 16.8%
44 | O=C(O)c1cccc2c(Br)cccc12 | 73.9%
45 | COCC1CC2(CCN(C(C)=O)CC2)CN1Cc1csc(C)n1 (stereo not given) | 79.6%
46 | CN1CC(Nc2ccc(Br)cc2C#N)CCC1=O (stereo not given) | 58.9%

Row | SMILES | INHIBITION
47 | CCn1nc(C)c(S(=O)(=O)Nc2cccc(C(=O)O)c2C)c1C | 62.4%
48 | COc1ccc(F)cc1C(=O)N1C[C@@H]2CC[C@H]1CN(c1ncccn1)C2 | 10.7%
49 | Cc1ccnc(CC(C)N(C)c2cc(CN)nc(C)n2)c1 (stereo not given) | 66.5%
50 | Cc1ccc(C(=O)N2C[C@H]3CCC[C@@]3(COCc3ccncc3)C2)cn1 | 43.9%
51 | O=C(c1cccnc1)N1CCC(c2nc(O)cc(-c3ccncc3)n2)C1 (stereo not given) | 1.5%
52 | Cc1cc(CN(C)C(=O)CC(C)C)no1 | -7.93%
53 | CC(C)c1nc(CN2CCN(C(=O)CN3CCOCC3)CC2)no1 | 13.3%
54 | CCN(CC)c1ccc2ccc(C(=O)NC3CC3)cn12 | 24.6%
55 | CCC(CC)NC(=O)c1ncn2c1CN(CC)S(=O)(=O)c1ccccc1-2 | 52%
56 | Cc1cccc(C(=O)N2CCC(C(=O)c3cc(F)ccc3F)CC2)n1 | 11.6%
57 | COC1(CNC(=O)c2ccc3nsnc3c2)CCSC1 (stereo not given) | -3.83%
58 | CN(C)c1ncccc1CNC(=O)NCCN(C)C1CCCC1 | 28.8%
59 | COCCN1CCC2(CC1)CC(CC(N)=O)c1ccc(F)cc12 (stereo not given) | -8.85%
60 | CC(=O)N[C@@H]1Cc2ccccc2[C@H]1Nc1cc(C2CC2)ncn1 | 35%
61 | COCC1CN(Cc2cccc(C#N)c2)Cc2nccn2C1 (stereo not given) | 25.1%
62 | COCc1cncc2c1CCN(Cc1cccnc1)C2 | 24.8%
63 | COc1cc(NC(=O)C2CC(=O)N(c3cccc(Br)c3)C2)ncn1 (stereo not given) | 63.8%
64 | CN1CCC2(CC1)C(=O)N(CC1CC1)c1ccccc12 | 14.1%
65 | CCC(=O)N1CCC1c1cc(NC2CCCC2)nc(C)n1 (stereo not given) | 14.5%
66 | CN(Cc1cccc(-n2cccn2)c1)c1cc(N2CCCC2)nc(N)n1 | 93.9%
67 | CN(Cc1cnn(C)c1)C(=O)CCS(=O)(=O)c1ccc2c(c1)OCCO2 | 38%
68 | O=C(c1cccs1)N1CCC(O)(CN2CCc3ccccc3C2)C1 (stereo not given) | 37.5%
69 | CC(NCC(=O)N(C)C1CC1)c1ccc(S(C)(=O)=O)c(F)c1 (stereo not given) | 34.7%

Row | SMILES | INHIBITION
70 | CCCC(C#N)NC(=O)c1sccc1CC (stereo not given) | 46.6%
71 | Cc1nc(C)n(CC2CN(Cc3ccc4c(c3)OCCO4)CCO2)n1 (stereo not given) | 1.78%
72 | NC(=O)N1CCCCCC1C1CCN(c2nccc(C(F)(F)F)n2)CC1 (stereo not given) | 61.8%
73 | O=C(C1CCCCO1)N1CCc2ncnc(NCCO)c2CC1 (stereo not given) | 25.8%
74 | O=C(Cn1cc(-c2ccccc2)ncc1=O)Nc1ccncc1 | 0.547%
75 | Cn1cc(-c2nc(CN3CCN(CCO)CC3)cs2)cn1 | -0.847%
76 | COc1ccccc1C1SCC(=O)Nc2c1c(=O)[nH]n2C1CCOCC1 (stereo not given) | 39.3%
77 | COCC1Cn2nnc(-c3cnn(C)c3)c2CN1Cc1ccco1 (stereo not given) | 11.8%
78 | COc1ccccc1OCCNc1snc(Cl)c1C#N | 68.1%
79 | O=C(c1ccccn1)N1CCC2(CC1)COC(COc1cccnc1)C2 (stereo not given) | 5.67%
80 | O=C(O)c1sccc1Oc1ccc(NC(=O)C2CC2)cc1 | 22.6%
81 | Cc1csc(C(=O)N2CC(S(=O)(=O)C3CCCCC3)C2)c1 | 75.2%
82 | Cc1nc2ccccc2nc1CN1CCn2nc(CCC(=O)O)cc2C1 | 36%
83 | NC(=O)N1CC[C@@H]2O[C@H](COCC(=O)N3CCCC3)CC[C@@H]21 | -27.9%
84 | CCc1cc(CN2CCCCC2c2ccc(F)cc2)on1 (stereo not given) | 65.7%
85 | COc1cccc(CN(Cc2ccco2)Cc2cnc(C)n2C)c1 | 65.7%
86 | Cc1n[nH]c(C)c1C1CCCN1C(=O)NCC(=O)Nc1ccccc1 (stereo not given) | 22%
87 | CCc1nnc2n1CCN(C(=O)c1csc(-c3cnn(C)c3)n1)C2 | 29.7%
88 | Cc1cn(CC(=O)N(C)Cc2cccc3ncccc23)c(=O)[nH]c1=O | -12.8%
89 | CC(C)c1cc(=O)[nH]c(-c2ccccc2CN2CCCC2C)n1 (stereo not given) | 31.8%
90 | Cc1noc(C(C)C)c1C(=O)N1CCC(n2cccn2)CC1 | 26.5%
91 | Cc1cc(C)nc(N2CCOC(C)(C(=O)N(C)C)C2)n1 (stereo not given) | -11.4%
92 | CC(C)(C)N1CC(C(=O)NCc2cn3cccnc3n2)CC1=O (stereo not given) | 53.9%

Row | SMILES | INHIBITION
93 | Cc1ccc(C(=O)NCCCN2CCOCC2)c(Cl)c1 | -56.5%
94 | CNc1cccc(CC2COCCN(C(=O)c3cncs3)C2)n1 (stereo not given) | 16.35%
95 | COc1cc(C(C)NCc2scnc2C)ccc1SC(F)F (stereo not given) | 75.6%
96 | COc1cc(S(=O)(=O)N2CCc3ccc(Cl)cc32)cc(C(=O)O)c1OC | -11.4%
97 | Cc1c(OCC(=O)NCc2ccccc2Cl)c(=O)ccn1C | 39.6%
98 | COc1ccc(CN2CCCC2)cc1Oc1cccc(C#N)n1 | 57.5%
99 | CC(C)C(NC(=O)Cc1ccccc1)C(=O)NCc1ccc(O)nc1 (stereo not given) | 0.991%
100 | O=C(NC1CC1)N1CCCC2(CCCCN2)C1 (stereo not given) | 13.7%
101 | CSc1ccc(CNc2ccccc2CN2CCC(O)CC2)cc1 | -23.1%
102 | CN(C)c1ncc(I)c(C2CCCN2C)n1 (stereo not given) | -54.1%
103 | CCC(NC(=O)CCCNC(=O)OC)c1cc(F)ccc1F (stereo not given) | -13.6%
104 | CC(NC(=O)NCCCN1CCCCCC1)c1nncn1C (stereo not given) | 30.2%
105 | COc1ccc(Nc2nc(N)c(C(C)=O)s2)cc1Cl | 17.6%
106 | CCOC(=O)C1(Cc2cccc(OC)c2)CCCN(Cc2ncc[nH]2)C1 (stereo not given) | 41.2%
107 | Cc1cccc(S(=O)(=O)N2CCCc3c(c(=O)n(C)n3C)C2)c1 | 70.4%
108 | CCc1noc(C2CCCCN2C(=O)c2ccoc2C)n1 (stereo not given) | 22.1%
109 | CC(C)N(Cc1ccc(Cl)c(Cl)c1)C(=O)Cn1cncn1 | 9.55%
110 | O=C(c1cccn1Cc1cccs1)N1CCC(C(=O)N2CCCC2)CC1 | 11.6%
111 | CCC1(CO)CCCN(C(=O)c2cc(COc3ccccc3F)[nH]n2)C1 (stereo not given) | -39.3%
112 | C[C@@H]1CN(C(=O)CCN2CCCC2)CC[C@@]1(O)C1CCC1 | 27.9%
113 | Cc1cccc(N2CCCC3(C2)CN(c2nncs2)CCO3)c1 (stereo not given) | 38.5%
114 | Cc1nc(CN(C)C(=O)C2CC(=O)N(c3cccc(O)c3)C2)cs1 (stereo not given) | 7.6%
115 | CCc1c(C)nc(N)nc1N1CCCC(c2nc(CCOC)no2)C1 (stereo not given) | 68.6%
